Experimental data from PubChem BioAssay AID463173 (ICCB-Longwood Screening Facility, Harvard Medical School, 2010).
Screen size: about 52,000 compounds; about 4,300 (8.3%) were called active. Only a selection was taken, and actives are over-represented in it overall. A number with no mark means an inactive call. Rule as the data show it: active = survival mostly below about 52% (no sharp cut-off); inactive = mostly above about 56%.

The compounds below were run on DeltatarO mutant (assay: growth inhibition of S. aureus wild type versus tarO mutant, primary screen, teichoic acid synthesis inhibitors, RN4220, OD600 (AID 463173)). Conditions: OD600, 18 h, active compounds read low, screened at 18.75 µg/mL (by protocol).
CN(C)c1cccc(C(=O)N2CCC(c3ccncc3)CC2)c1 was tested, and the survival was 88%.
Cc1cccc(CC(=O)N2CC(=O)Nc3ccc(C)cc3C2c2ccc(F)cc2)c1 (centres undefined) gave a survival of 50%.
In the case of COc1cccc(C(=O)Nc2nc3nc(C)c(Cc4ccccc4)c(=O)n3[nH]2)c1, the survival is reported as 104%.
COc1ccc(OC)c(NC(=O)Cn2nc3c(cc2=O)CCCC3)c1 gave a survival of 57%.
CSc1nc(NC(C)=O)nc(C)c1Br showed a survival of 103%.
With Cc1cccc(N2CCN(Cc3nnc(-c4ccccc4C)o3)CC2C)c1 (centres undefined) the survival was 33% (active).
With CCC(=O)N1CCc2cc(Br)cc(S(=O)(=O)N3CCC(C(=O)Nc4ccccc4CC)CC3)c21 the survival was 84%.
In the case of O=C(CSc1nc(-c2ccc(F)cc2)[nH]c1-c1ccccc1)Nc1ccccc1, the survival is reported as 67%.
With COc1ccc(-c2nc3ccccc3o2)cc1NC(=O)c1ccc(-c2ccc(Br)cc2)o1 the survival was 43% (active).
For CCCC12CN3CC(CCC)(CN(C1)C3c1ccc(OC(C)C)cc1)C2=O (centres undefined), the survival was 21% (active).
In the case of Cc1cccc(OCCSc2nc3ccccc3n2CC(=O)N2CCCCC2)c1C, the survival is reported as 28% (active).
CCOC(=O)C(Cc1c[nH]c2ccccc12)NC(=O)COc1ccc(Cl)c(C)c1 (centres undefined) was tested, and the survival was 36% (active).
CCC1CCCCN1CCCNC(=O)c1cc2c(Cl)nc3ccc(C)cc3c2s1 (centres undefined) gave a survival of 67%.
For CC(=O)OC1=CN(Cc2ccccc2)S(=O)(=O)c2ccccc21, the survival was 71%.
CCCCNc1nc2c(-c3cccc(Br)c3)nnn2c2ccccc12 gave a survival of 101%.
CCOC(=O)c1c(C)oc2ncnc(Nc3ccc(OCC)cc3)c12 showed a survival of 89%.
Compound CCN1CCc2c(sc(NC(=O)c3ccc(S(=O)(=O)N(C)C4CCCCC4)cc3)c2C(N)=O)C1 has a survival of 80%.
Compound COc1ccccc1CCNC(=O)c1cccn1-c1nnc(N2CCCCC2)s1 has a survival of 95%.
In the case of Cc1c(NC(=O)c2cc(-c3ccc(Cl)c(Cl)c3)on2)c(=O)n(-c2ccccc2)n1C, the survival is reported as 38% (active).
C#CCn1c(=NC(=O)c2ccc3c(c2)OCCO3)sc2cc(OC)c(OC)cc21 was tested, and the survival was 102%.
For O=c1oc2ccccc2cc1-c1cn2cc(Cc3ccc(Cl)cc3)sc2n1, the survival was 84%.
COc1ccc(N(Cc2nnc3n2CCCCC3)C(=O)Nc2ccc(Cl)cc2)cc1Cl showed a survival of 85%.
With COC(=O)c1sc(N)c(C#N)c1C the survival was 74%.
Compound O=C1c2ccccc2-c2onc3c(Br)cc(NC4CCCCC4)c1c23 has a survival of 101%.
In the case of N#CC1=C2SCN(C3CCCCC3)CN2C(=O)CC1c1ccc(Cl)cc1 (centres undefined), the survival is reported as 91%.
Compound Cc1ccc(-c2nc(C)c(CCNS(=O)(=O)c3ccccc3F)s2)cc1 has a survival of 76%.
CCCC(=O)NC(C)c1nc2ccccc2n1Cc1ccccc1 (centres undefined) showed a survival of 101%.
CCOc1ccccc1CNC(=O)CCn1c(=O)c2cccn2c2ccc(F)cc21 was tested, and the survival was 46%.
Work on CC(C)(C)NC(=O)C1CCN(c2nc3ccccc3nc2C(F)(F)F)CC1 yielded a survival of 63%.
Cc1cc(C)c(NC(=O)CCS(=O)(=O)c2cc3c(cc2Cl)NC(=O)CO3)c(C)c1 showed a survival of 80%.
For Cc1cccc(N2CCN(C(=O)CCNS(=O)(=O)c3ccc4c(c3)CCN4C(=O)C3CC3)CC2)c1C, the survival was 73%.
CC(C)c1ccc(NC(=O)C2CCC(CNS(=O)(=O)c3ccc4c(c3)CCCC(=O)N4)CC2)cc1 (centres undefined) showed a survival of 73%.
CCc1ccccc1NC(=O)Cn1c(=O)nc(-c2ccccc2)c2ccccc21 gave a survival of 90%.
For CC(=O)c1cccc(NC(=O)C2CCN(c3ncnc4c3nc3n4CCCCC3)CC2)c1, the survival was 84%.
In the case of Cc1ccc(-c2cc3c(n2-c2ccc(C)cc2)CC(C)(C)CC3=O)cc1, the survival is reported as 74%.
CCC(C(=O)Nc1cccc(C#N)c1)n1c(=O)c(-c2ccccc2NC(C)=O)nc2ccccc21 (centres undefined) gave a survival of 100%.
In the case of Cc1cc(C(C)(C)C)oc1C(=O)N(CC(=O)NC1CCCC1)c1ccc(F)cc1, the survival is reported as 77%.
In the case of O=S(=O)(Nc1ccc(Br)cc1)c1ccc2nc(-c3ccccc3)[nH]c2c1, the survival is reported as -1% (active).
CCOc1ccc(C(=O)Nc2cc(-c3nc4ccccc4s3)ccc2OC)cc1 showed a survival of 187%.
CC(C)(C)c1cc(C(C)(C)C)c2oc(=O)c(-c3nc4ccccc4[nH]3)cc2c1 was tested, and the survival was 69%.
In the case of Cc1cc(NC(=O)c2cccs2)cc(-c2nc3cc(Cl)ccc3o2)c1O, the survival is reported as 79%.
CCNC(=O)C1CCCN(c2ncnc3onc(C)c23)C1 (centres undefined) was tested, and the survival was 101%.
Cc1ccc(NC(=O)CN2C(=O)c3ccccc3Sc3ccc(C(=O)N4CCCC4)cc32)cc1 was tested, and the survival was 76%.
CCn1c(C(=O)Nc2ccccc2C(=O)OC)cc2sc(Cl)cc21 was tested, and the survival was 31% (active).
For Cc1cc2oc(C(=O)Nc3sc4c(c3C(=O)NCc3ccco3)CCC4)cc(=O)c2cc1C, the survival was 38% (active).
With CCOC(=O)N1CCN(C(=O)c2cnn3c(C(F)(F)F)cc(-c4cccc(OC)c4)nc23)CC1 the survival was 68%.
With COc1ccc(-c2nn(-c3ccc(F)cc3F)c3c2cnc2ccc(F)cc23)cc1 the survival was 79%.
COc1ccc(-c2cc3ccc(O)c(CN4CCC(C)CC4)c3oc2=O)cc1OC was tested, and the survival was 52% (active).
With CC1(c2ccccc2)CC(C)(C)N(C(=O)c2cccc(Cl)c2)c2ccccc21 (centres undefined) the survival was 8% (active).
With CN(C(=O)Nc1cn(C)c(=O)c2ccccc12)c1ccccc1 the survival was -5% (active).
In the case of O=C(O)CCc1ccc(-c2ccccc2)n1CC(=O)Nc1ccccc1C(F)(F)F, the survival is reported as 60%.
COc1ccccc1C(=O)n1nc(-c2cccnc2)nc1NCc1ccccc1 was tested, and the survival was 64%.
With C=C(C)c1cccc(C(C)(C)NC(=O)NC2CC(C)(C)NC(C)(C)C2)c1 the survival was 107%.
With CCOc1ccc(NC(=O)CC2C(=O)OCCN2CC)cc1 (centres undefined) the survival was 56%.
With COc1ccc(-c2cnc(NCc3ccc(C)cc3)n2C)cc1 the survival was 121%.
In the case of CCCCN1C(=O)c2[nH]nc(-c3ccccc3O)c2C1c1cccc(OCc2ccccc2)c1 (centres undefined), the survival is reported as 18% (active).
CC(=O)NCCc1nc2ccccc2n1CCCCOc1ccc(Cl)cc1 gave a survival of 61%.
In the case of CCOC(=O)C1CCN(C(=O)c2ccc3c(=O)n4nc(Nc5ccccc5)sc4nc3c2)CC1, the survival is reported as 117%.
COc1ccc(Cn2ccnc2SCC(=O)Nc2nc3ccccc3s2)cc1 showed a survival of 84%.
For COc1cccc(C2CC(=O)Nc3cc(OC)c(OC)c(OC)c32)c1OC(C)C (centres undefined), the survival was 93%.
Compound O=c1cc(-c2ccccc2)n2c(SCc3cccc([N+](=O)[O-])c3)nnc2[nH]1 has a survival of 69%.
Cc1ccc(C)c(N(C)C(=O)Cc2c(C(=O)O)[nH]c3ccc(Cl)cc23)c1 was tested, and the survival was 40% (active).
Work on COC(=O)c1ccc(NC(=O)N2CCN(c3nnc(C)c4c(C)n(-c5ccccc5)nc34)CC2)cc1 yielded a survival of 65%.
With O=C(NCCc1ccccc1)C1CCC(CNS(=O)(=O)c2ccccc2)CC1 (centres undefined) the survival was 91%.
In the case of Cc1cc(C)cc(N(C)S(=O)(=O)c2nnc(NC(=O)COc3ccc(C)c(C)c3)s2)c1, the survival is reported as 30% (active).
In the case of CCC1CN(C(=O)NCc2ccc(F)cc2)c2ccccc2O1 (centres undefined), the survival is reported as 67%.
In the case of COc1ccccc1CNC(=O)c1ccc2c(c1)CCN2S(=O)(=O)c1ccccc1, the survival is reported as 43% (active).
COc1cccc(-n2cc(C(=O)NCc3cccc(Cl)c3)c3ccccc3c2=O)c1 was tested, and the survival was 58% (active).
In the case of COc1ccc(-c2nc(C)c(CCNC(=O)C(=O)Nc3ccccc3OC)s2)cc1, the survival is reported as 89%.
CCOc1ccc(-n2c(=O)c3c4c(sc3n(CC(=O)NC(C)CC)c2=O)CCCCC4)cc1 (centres undefined) was tested, and the survival was 98%.
Compound N#Cc1cc2c(nc1SCC(=O)N1CCOCC1)CCC2 has a survival of 97%.
COc1ccc(OC)c(CNCc2c(C(=O)O)n(Cc3ccccc3)c3cc(OC)ccc23)c1 gave a survival of 77%.
In the case of COc1ccccc1N1CCN(C(=O)c2ccc3c(c2)CCN3S(=O)(=O)c2ccccc2)CC1, the survival is reported as 62%.
COCCCNC(=O)CSc1nc2ccccc2c(=O)n1Cc1ccco1 was tested, and the survival was 83%.
CCOC(=O)c1c(C)oc2ncnc(N3CCN(c4ccccc4)CC3)c12 showed a survival of 89%.
Work on O=C(NCc1cccs1)c1ccc2c(c1)sc1nc(-c3ccc(F)cc3)cn12 yielded a survival of 71%.
CCC(Sc1nc2cc(OC)c(OC)cc2c2nc(-c3ccccc3)nn12)C(=O)Nc1cccc(C)c1 (centres undefined) was tested, and the survival was 80%.
With CC(=O)c1cccc(NC(=O)Cn2cnc3c2c(=O)n(C)c(=O)n3C)c1 the survival was 44% (active).
O=S(=O)(c1ccccc1)c1nc(-c2cccs2)oc1N1CCCCC1 showed a survival of 116%.
For COC(=O)c1ccccc1NC(=O)c1nc(SCc2ccccc2C)ncc1Cl, the survival was 79%.
Work on COc1cccc(-c2nc(SCC(=O)Nc3ccc4c(c3)OCCO4)c(-c3ccccc3)[nH]2)c1 yielded a survival of 54%.
With CCc1sc(Nc2cccc(Cl)c2C)nc1-c1cc2cccc(OC)c2oc1=O the survival was 67%.
COc1cccc(/C=C(\C#N)C(=O)Nc2ccc(NC(C)=O)cc2)c1OC was tested, and the survival was 89%.
With Cc1cc(C)n(C2CC(=O)N(N(C)C)C2=O)n1 (centres undefined) the survival was 92%.
With Cc1nn(-c2ccccc2)c(OC(=O)C(C)C)c1Sc1ccc(Cl)cc1 the survival was 36% (active).
CC(=O)c1cccc(NC(=O)c2nc3ccccc3nc2N2CCCCC2)c1 was tested, and the survival was 71%.
O=C(Cn1cnc2scc(-c3ccccc3)c2c1=O)NCc1ccco1 showed a survival of 60%.
In the case of COCCNC(=O)C(=O)NCC(c1cccnc1)N1CCN(c2ccccc2F)CC1 (centres undefined), the survival is reported as 70%.
Work on O=C(CSc1ncn(-c2ccccc2)n1)NC1CCCCC1 yielded a survival of 61%.
Work on COC(=O)C1=CNC=C(C(=O)OC)C1c1ccc(Cl)cc1 yielded a survival of 88%.
CCOc1ccc(-n2c(=O)c3c(C)c(C)sc3n(CC(=O)N3CCC(C)CC3)c2=O)cc1 showed a survival of 71%.
In the case of CCOCCc1nn2c(=O)cc(COC(=O)Cc3ccccc3)nc2s1, the survival is reported as 17% (active).
CC(C(=O)Nc1cc(C(F)(F)F)ccc1Cl)n1nnc2sc3c(c2c1=O)CCCC3 (centres undefined) was tested, and the survival was 53% (active).
Compound CCc1ccc(N(CC)C(=O)Cn2nc(Cc3cccnc3)c3ccccc3c2=O)cc1 has a survival of 81%.
